From PubChem BioAssay
An excerpt weighted towards active compounds, which were near 13% of everything screened.
HCV inh: qHTS Assay for Inhibitors of Hepatitis C Virus (HCV); Huh7.5.1 HCVcc-Cre infection, luciferase reporter, 44 h; 340,000 tested, 3.4% active; Potency, µM (series often up to 41.8 µM), most hits filed as inhibitors; active means well fitted inhibition curve with a large enough effect; inconclusive means small, poorly fitted or top-dose-only effect, or another doubt; inactive means no such curve, though single readings can be large or run the other way
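Infectious HCV cell culture screen: compound-treated cells (1,000/well, pre-plated 4 h) are infected with HCVcc-Cre at roughly 0.5 moi and grown 44 h. Infection is quantified by luciferase signal after 15 min substrate incubation at room temperature.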
Lassa entry inh: qHTS for Inhibitors of binding or entry into cells for Lassa Virus; Lassa virus pseudotype entry inhibition, cell reporter; Potency, µM (highest dose often 37.9 µM), most hits filed as inhibitors; 300,000 tested, 1.2% active; AID 540256, 2011; calls by dose curve; tested in HEK293 cells; further: nearly all actives have a fitted effect of over 50% in size
Shiga inhibitor: A qHTS for Small Molecule Inhibitors of Shiga Toxin | Vero cells, Shiga toxin protein synthesis inhibition reporter | 290,000 tested, 9.2% active | AID 2315, 2010 | inhibition, % at 38.7 µM; in the data active means inhibition mostly above about 28%, no sharp cut-off; inactive means mostly below about 43%
CHX counter: Cycloheximide Counterscreen for Small Molecule Inhibitors of Shiga Toxin | max response, % | AID 2314, 2010 | 300,000 tested, 12% active | cell reporter, cycloheximide protein synthesis inhibition counterscreen; in the data active means max response mostly above about 13%, no sharp cut-off; inactive means mostly below about 14%; further: read at 38.3 µM for the half of the compounds with a filed dose
FMDV inh: High Throughput Screening for Foot and Mouth Disease Virus Antivirals. FMDV antiviral cell-based qHTS. Potency, µM (titrated, usually from 57.9 µM), most hits filed as inhibitors. 410,000 tested, 1.2% active; calls by dose curve; tested in HEK293T cells; further: read-out not given here; nearly all actives have a fitted effect of over 45% in size
Marburg entry inh: qHTS for inhibitors of binding or entry into cells for Marburg Virus. Marburg virus pseudotyped entry inhibition, cell reporter. 300,000 tested, 1.8% active. Potency, µM (highest dose often 37.8 µM), usual class: inhibitors; calls by dose curve; tested in HEK293 cells
Hits are given with their value; i = inactive; ? = inconclusive; nt = no result shown; ! = not confirmed by another sample; [ ] = remark or other dose.

SMILES | HCV inh | Lassa entry inh | Shiga inhibitor | CHX counter | FMDV inh | Marburg entry inh
CC(=O)Nc1ccc(S(=O)(=O)NCC(=O)OCc2ccccc2)cc1 | i | i | i | i | i | ?
CS(=O)(=O)c1ccc2nc(NC(=O)Cc3ccccc3)sc2c1 | i | nt | i | i | i | nt
Cc1cc(N2C(=O)C(O)=C(C(=O)c3ccco3)C2c2cccc(Oc3ccccc3)c2)no1 (stereo not drawn) | i | i | i | i | i | i
CCC(C)C(=O)OCC1(c2ccc(C)cc2OC(=O)C(C)C)CO1 (stereo not drawn) | ? | nt | i | i | i | nt
CCOC(=O)/C=C/c1nc(C(=O)OCC)c(C)c(=O)[nH]1 | i | nt | i | i | i | nt
CN(C)/C=C/c1[nH]c(=O)[nH]c(=O)c1[N+](=O)[O-] | i | nt | i | i | i | nt
O=P(Cc1ccccc1)(Cc1ccccc1)c1ccccc1 | i | i | nt | nt | i | i
Cc1c(Cl)cccc1NC(=O)COC(=O)c1c2c(nc3ccccc13)CCN(Cc1ccccc1)C2 | ? | ? | i | i | ? | 2.59µM
CCCCCCCCCCCCCCCC[n+]1ccccc1 | 3.2µM | ? | nt | nt | 16µM! | ?
O=C(CSc1ncccn1)N1CCCCCC1 | i | nt | nt | nt | i | nt
CCNC(=O)Oc1ccc(-c2csnn2)cc1 | i | i | i | i | 32µM | i
O=C(CS(=O)(=O)c1c[nH]c2ccccc12)N1CCCCC1 | i | i | i | i | i | ?
O=C(N=Nc1c(O)[nH]c2ccccc12)c1cccc(S(=O)(=O)N2CCCCC2)c1 | i | i | 63 | 12 | i | i
COc1ccc(C)cc1NC(=O)c1sc2nc(-c3ccc(F)cc3)cn2c1C | nt | ? | nt | nt | i | nt
NC(=S)N/N=C/c1cn(-c2ccccc2)nc1-c1cccnc1 | ? | nt | i | 19 | i | nt
Nc1nonc1-c1noc(CCCCCN2C(=O)c3ccccc3C2=O)n1 | i | i | 148.0 | 74.9 | i | i
O=C1C=C(N2CCCCC2)c2ccccc2C1=O | 7.08µM | 8.91µM | nt | nt | 22.4µM | ?
CN(C)C(=O)CSc1cccc2cccnc12 | ? | i | i | 12 | ? | ?
O=C(Nc1ccc(Cl)cc1)N1CCc2ccccc2C1 | i | i | i | i | i | ?
Nc1ncn([C@@H]2O[C@H](CO)[C@@H](O)[C@H]2O)c(=O)n1 | i | 4.1µM | nt | nt | i | ?
CCCc1ncc(CN2CCCCC2C(=O)Nc2ccc(Oc3ccccc3)nc2)cn1 (stereo not drawn) | i | i | nt | nt | i | ?
Cc1c(C(C)(C)O)[nH]c2ccc(C(F)(F)F)cc12 | i | nt | i | 8.6 | i | nt
Cc1ccc2c(C)c(C(=O)N3CCCCC3CO)oc2c1C (stereo not drawn) | ? | nt | 67 | 21 | i | nt
N[C@H](Cc1ccc(N(CCCl)CCCl)cc1)C(=O)O | nt | nt | nt | nt | nt | 5.8µM
COc1ccc(-c2oc3ccc(N4CCOCC4)cc3c2C#Cc2ccc(N)cc2)cc1 | i[8.37 µM] | nt | nt | nt | i | nt
SMILES | HCV inh | Lassa entry inh | Shiga inhibitor | CHX counter | FMDV inh | Marburg entry inh
COCc1ccc(CN2CCc3c([nH]c4ccccc34)C2C(C)(C)C)o1 (stereo not drawn) | i | ? | i | 21 | i | ?
COC(=O)c1nc(-c2ccc(C)cc2)[nH]c1C(C)(C)C | nt | nt | nt | nt | i | nt
COc1ccc(CNC(=O)CN2C(=O)COc3ccccc32)c(OC)c1 | nt | ? | nt | nt | i | nt
CCCC(=O)NC(NC(=S)Nc1ccc(N=Nc2ccccc2)cc1)C(Cl)(Cl)Cl (stereo not drawn) | 10µM | ? | 39 | 35 | ? | ?
CC12CCC(=O)N1C(C(=O)NNC(=O)c1ccc(Br)cc1)CS2 (stereo not drawn) | i | i | nt | nt | i | i
Cc1cccc2sc(NC(=O)c3cc(S(=O)(=O)N(C)C)ccc3N3CCCC3)nc12 | i | ? | i | i | i | ?
CCOC(=O)N1CCC(NC(=O)c2cc3c(C)nc4ccccc4c3o2)CC1 | ? | nt | i | i | i | nt
CC(=O)CCc1oc2c([N+](=O)[O-])cccc2c1-c1ccc(C)o1 | 12.6µM | nt | i | i | i | nt
CS(=O)(=O)c1ccc2nc(NC(=O)c3ccccc3)sc2c1 | i | ? | 39 | 28 | i | ?
CCCCn1c(N)c(N(Cc2ccccc2OC)C(=O)C(C)Oc2ccc(Br)cc2)c(=O)[nH]c1=O (stereo not drawn) | i | i | nt | nt | i | i
O=C1SC(c2ccccc2)=C/C1=C\N1CCCCC1 | 11µM | i | i | i | nt | i
O=C(Nc1ccc2c(c1)OCCO2)C1CCN(S(=O)(=O)c2cccs2)CC1 | i | i | i | 24 | i | i
Cn1c(NC(=O)CCC2CCCCC2)cc(=O)n(C)c1=O | i | nt | 113 | 71 | i | nt
CC(C)c1ccc(/C=C/C(=O)NCCC2=CCCCC2)cc1 | ? | i | i | 17 | i | i
COc1cc(-c2nnc(COc3ccc4cc(Br)ccc4c3)o2)cc(OC)c1OC | i | i | i | i | i | ?
CCOc1ccc(CCNC(=O)COC(=O)COc2cc(C)cc(C)c2)cc1OCC | i | i | nt | nt | ? | ?
O=C(CSc1nnc(-c2ccccc2)o1)Nc1ccccc1F | i | nt | i | 23 | i | nt
O=C(Nc1nnc(CCc2ccccc2)s1)c1cccs1 | i | i | i | i | i | i
O=c1c(Cl)c(Cl)cnn1Cc1ccc(F)cc1 | 8.9µM | 21µM | i | i | 40µM | ?
CCCc1ccc2oc(C(=O)N3CCC[C@H]3CO)c(C)c2c1 | i | nt | 29 | 41 | i | nt
CN(C)c1ccc(/C=N/n2ncc3ccccc32)cc1 | ? | 13µM | 98 | 39 | nt | 10µM
Cc1ccc(NC(=O)c2sccc2-n2cccc2)c(Cl)c1 | i | nt | i | 31 | i | nt
Cc1cc(C)cc(OCC(=O)Nc2c(C)ccc3nsnc23)c1 | nt | i | nt | nt | i | i
O=C(NCc1ccco1)c1cc(-c2ccco2)on1 | i | i | 74 | 31 | i | i
Cc1cc(NCCN2CCOCC2)c2ccc3ccccc3c2n1 | i | nt | 84.4 | 23.0 | i | nt
SMILES | HCV inh | Lassa entry inh | Shiga inhibitor | CHX counter | FMDV inh | Marburg entry inh
CCCCN1C(=O)CN(C2CCCCCC2)C(=O)C1c1ccc(OCCC)c(OC)c1 (stereo not drawn) | nt | i | nt | nt | i | nt
CCN(CC)P(=O)(Nc1cccc(C(F)(F)F)c1)c1ccc(N(C)C)cc1NC(=O)c1ccco1 (stereo not drawn) | ? | nt | i | i | i | nt
N/C(Cc1nc(-c2ccc(Cl)cc2)cs1)=N\O | nt | nt | nt | nt | nt | i
COc1ccc2nc(C)cc(NCCN3CCOCC3)c2c1 | i | i | i | i | i | i
Cc1ccc(NC2Sc3ccccc3NC2=O)cc1 (stereo not drawn) | i | i | 41.1 | 21.9 | ? | ?
CCOC(=O)c1c2c(n(C3CCCCC3)c1CN(C)C)CC(Br)=C(OC)C2 | nt | nt | nt | nt | nt | 10µM
N#C/C(N=Nc1ccccc1O)=N\Nc1ccccc1O | 11µM | nt | nt | nt | ? | nt
CNC(=O)c1nnsc1S(=O)c1ccc(Cl)cc1 (stereo not drawn) | ? | ? | 98.2 | 55.3 | ? | ?
